Results reported in PubChem BioAssay (Tox21).
Values joined by “and” are separate entries in the source; they are usually repeats but may differ in a detail not shown here. Equal values may be shown once. Results filed as inconclusive are left out. Where a structure was tested more than once in an assay, its records may differ in their call. Active and inactive are the calls of the source. Unless noted, the call rests on the fitted dose curve.

How the values were obtained:
[1] = Nuclear factor erythroid 2-related factor 2/antioxidant responsive element (Nrf2/ARE) small molecule agonists: qHTS cell viability counter screen in human keratinocytes (AID 1919968; active means well fitted curve in the direction sought with a large enough effect in the repeat runs; an effect the other way counts as inactive or inconclusive; further: nearly all actives have a fitted effect of over 55% in size; further: potency means the concentration at half of the fitted maximal effect); conditions: KeratinoSens HaCaT ARE cells viability, CellTiter-Fluor, 24 h; series mostly up to 92.4 µM
Outline: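 Measured as CellTiter-Fluor fluorescence, this readout tracks cytotoxicity in the same wells as the ARE-luciferase screen. HaCaT reporter cells (1,500/well) received compounds after a 5 h pre-incubation and were exposed for 23 h.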

[2] = target: KiSS-1 receptor (Homo sapiens) (UniProt Q969F8); assay: Human kisspeptin (KISS1R) small molecule agonists, calcium flux assay in KISS1R-HEK293 cells (AID 1920064; active means well fitted curve in the direction sought with a large enough effect in the repeat runs; an effect the other way counts as inactive or inconclusive); conditions: KISS1R-HEK293, calcium flux fluorescence, agonist; series mostly up to 76.8 µM
Chain of KiSS-1 receptor (Homo sapiens) (Q969F8 whole entry, looked up): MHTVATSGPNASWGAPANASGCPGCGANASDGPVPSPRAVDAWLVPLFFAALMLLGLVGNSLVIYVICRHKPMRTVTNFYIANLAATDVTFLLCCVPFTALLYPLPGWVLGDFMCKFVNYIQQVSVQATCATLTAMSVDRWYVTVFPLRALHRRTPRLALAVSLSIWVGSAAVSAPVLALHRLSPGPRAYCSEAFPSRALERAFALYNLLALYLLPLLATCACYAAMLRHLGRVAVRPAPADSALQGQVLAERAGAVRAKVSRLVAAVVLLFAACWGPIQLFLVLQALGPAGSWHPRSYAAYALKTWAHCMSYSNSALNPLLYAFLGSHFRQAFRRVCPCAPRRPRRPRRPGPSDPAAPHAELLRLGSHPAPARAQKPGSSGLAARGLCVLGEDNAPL
Outline: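 Measures KISS1R agonism through calcium-sensitive dye fluorescence in stably transfected HEK293 cells, read for 3 min after pin-tool compound delivery; 15-point titrations in triplicate.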

[3] = G protein-coupled receptor (GPCR) small molecule agonists, calcium flux assay: HEK293 wild type cell line counter screen (AID 1920065); conditions: HEK293 WT calcium flux, fluorescence, agonist mode; series mostly up to 57.6 µM
Outline: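 Readout: fluorescence at 480 nm excitation/540 nm emission, sampled at 1 s intervals for 3 min. Cells had been cultured 18 h, then dye-loaded 1 h at 37 C before compound or ATP addition.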

[4] = p53 small molecule agonists, cell-based qHTS assay with human liver microsomes (AID 1963577); conditions: HCT-116 p53RE-bla with human liver microsomes, ratio, 16 h; series mostly up to 66 µM
Outline: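 Fluorescence of the beta-lactamase reporter in p53RE-bla cells, detected with LiveBLAzer substrate (2 h, room temperature, dark), served as the read-out after 16 h compound exposure at 37 C with human liver microsomes and NADPH, each 0.5 mg/mL final.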

[5] = p53 small molecule agonists, cell-based qHTS assay with rat liver microsomes (AID 1963578); conditions: HCT-116 p53RE-bla, beta-lactamase ratio, 16 h; series mostly up to 66 µM
Outline: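 Cells carrying a p53 response element–beta-lactamase reporter were plated and rested 5 h, then dosed with compound in DMSO plus rat liver microsomes and NADPH, each at 0.5 mg/mL final. After 16 h at 37 C, LiveBLAzer substrate was added for 2 h.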

[6] = p53 small molecule agonists, cell-based qHTS assay with human liver microsomes: qHTS cell viability counter screen (AID 1963579); conditions: p53RE-bla HCT-116 viability, ATP luminescence, 16 h, HLM; series mostly up to 66 µM; further: nearly all actives have a fitted effect of over 45% in size; further: potency means the concentration at half of the fitted maximal effect
Outline: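 Cytotoxicity counter screen: p53RE-bla, 4,000 cells/well; 5 h settle, 37 C/5% CO2; cpd + HLM 0.5 mg/mL + NADPH 0.5 mg/mL (final); 16 h, 37 C; CellTiter-Glo, 30 min RT, luminescence.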

[7] = p53 small molecule agonists, cell-based qHTS assay with rat liver microsomes: qHTS cell viability counter screen (AID 1963580); conditions: p53RE-bla HCT-116 + rat microsomes, ATP viability, 16 h; series mostly up to 66 µM; further: nearly all actives have a fitted effect of over 45% in size; further: potency means the concentration at half of the fitted maximal effect
Outline: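 p53RE-bla HCT-116 cells were exposed 16 h at 37 C to compounds with rat liver microsomes (0.5 mg/mL) and NADPH (0.5 mg/mL). Viability was measured in the same wells as ATP content by CellTiter-Glo luminescence.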

[8] = p53 small molecule agonists, cell-based qHTS assay: qHTS cell viability counter screen (AID 1963581); conditions: p53RE-bla HCT-116 viability, ATP luminescence, 16 h; series mostly up to 66 µM; further: nearly all actives have a fitted effect of over 45% in size; further: potency means the concentration at half of the fitted maximal effect
Outline: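 In the same plates used for the p53 bla reporter, HCT-116 cells given compounds for 16 h at 37 C received CellTiter-Glo; luminescence was recorded 30 min later at room temperature.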

[9] = target: 5-hydroxytryptamine receptor 2A (Homo sapiens) (UniProt P28223); assay: 5-hydroxytryptamine receptor 2A (HTR2A) small molecule antagonists, cell-based qHTS assay (AID 1963586); conditions: HTR2A-CHO cells, DOI-induced calcium flux, fluorescence; series mostly up to 61.5 µM; further: nearly all actives have a fitted effect of over 45% in size; further: potency means the concentration at half of the fitted maximal effect
Chain of 5-hydroxytryptamine receptor 2A (Homo sapiens) (P28223 whole entry, looked up): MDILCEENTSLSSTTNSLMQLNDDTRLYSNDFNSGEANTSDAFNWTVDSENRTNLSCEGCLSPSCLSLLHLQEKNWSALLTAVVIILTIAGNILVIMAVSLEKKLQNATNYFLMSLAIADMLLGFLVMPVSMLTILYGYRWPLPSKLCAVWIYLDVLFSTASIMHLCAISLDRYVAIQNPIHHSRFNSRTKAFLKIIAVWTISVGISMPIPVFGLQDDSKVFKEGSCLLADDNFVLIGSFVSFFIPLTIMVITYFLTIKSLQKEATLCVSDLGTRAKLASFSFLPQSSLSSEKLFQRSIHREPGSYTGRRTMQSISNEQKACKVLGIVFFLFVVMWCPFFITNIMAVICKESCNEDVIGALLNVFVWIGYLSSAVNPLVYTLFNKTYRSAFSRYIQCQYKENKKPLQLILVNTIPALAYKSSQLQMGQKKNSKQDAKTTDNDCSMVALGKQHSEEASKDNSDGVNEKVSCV
Outline: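 Antagonist-mode intracellular calcium assay: DOI (4 nM) added after 5 min compound pre-incubation at room temperature to dye-loaded HTR2A-CHO cells. Fluorescence followed for 3 min, sampled every second.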

[10] = target: 5-hydroxytryptamine receptor 2A (Homo sapiens) (UniProt P28223); assay: 5-hydroxytryptamine receptor 2A (HTR2A) small molecule agonists, cell-based qHTS assay (AID 1963587); conditions: HTR2A-CHO cells, calcium flux fluorescence, agonist mode; series mostly up to 76.8 µM; further: nearly all actives have a fitted effect of over 30% in size; further: potency means the concentration at half of the fitted maximal effect
Outline: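 CHO cells stably expressing human HTR2A, plated 18 h, loaded with calcium dye 1 h at 37 C. Agonist mode: compounds added and intracellular calcium fluorescence recorded kinetically for 2 min at 1 sec intervals.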

[11] = target: Muscarinic acetylcholine receptor M1 (Homo sapiens) (UniProt P11229); assay: Cholinergic receptor muscarinic 1 (CHRM1) small molecule antagonists, cell-based qHTS assay (AID 1963588); conditions: CHRM1-CHO antagonist mode, calcium flux fluorescence; series mostly up to 61.5 µM; further: nearly all actives have a fitted effect of over 40% in size
Chain of Muscarinic acetylcholine receptor M1 (Homo sapiens) (P11229 whole entry, looked up): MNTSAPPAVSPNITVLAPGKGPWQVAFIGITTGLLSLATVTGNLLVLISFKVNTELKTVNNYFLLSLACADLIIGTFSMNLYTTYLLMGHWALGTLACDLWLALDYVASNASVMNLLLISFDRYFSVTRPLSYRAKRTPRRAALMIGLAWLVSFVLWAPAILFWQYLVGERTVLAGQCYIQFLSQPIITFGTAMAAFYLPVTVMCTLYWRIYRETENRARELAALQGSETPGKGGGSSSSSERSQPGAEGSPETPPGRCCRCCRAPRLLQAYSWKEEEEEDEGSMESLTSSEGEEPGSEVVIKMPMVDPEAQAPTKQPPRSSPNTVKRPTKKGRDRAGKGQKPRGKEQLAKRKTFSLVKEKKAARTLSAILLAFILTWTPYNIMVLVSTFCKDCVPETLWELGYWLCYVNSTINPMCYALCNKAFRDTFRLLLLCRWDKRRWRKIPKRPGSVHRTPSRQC
Outline: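 CHRM1-CHO calcium-flux assay, antagonist mode. Cells were seeded 18 h, dye-loaded 1 h at 37 C and given compound for 5 min at RT, then acetylcholine was added at 50nM. FDSS fluorescence was read 3 min; 15 concentrations, three runs.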

[12] = target: Muscarinic acetylcholine receptor M1 (Homo sapiens) (UniProt P11229); assay: Cholinergic receptor muscarinic 1 (CHRM1) small molecule agonists, cell-based qHTS assay (AID 1963589); conditions: CHRM1-CHO cells, agonist mode, calcium flux fluorescence; series mostly up to 76.8 µM; further: nearly all actives have a fitted effect of over 35% in size; further: potency means the concentration at half of the fitted maximal effect
Outline: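 Each compound was tested at 15 concentrations across three independent runs on dye-loaded CHO cells stably expressing human CHRM1, reading intracellular calcium fluorescence kinetically at 1 sec intervals.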

[13] = target: Beta-2 adrenergic receptor (Homo sapiens) (UniProt P07550); assay: Adrenergic beta2 receptor (ADRB2) small molecule antagonists, cell-based qHTS assay (AID 1963592); conditions: CHO-ADRB2 cells, isoproterenol-stimulated cAMP HTRF ratio, 0.5 h; series mostly up to 92.4 µM; further: nearly all actives have a fitted effect of over 50% in size; further: potency means the concentration at half of the fitted maximal effect
Chain of Beta-2 adrenergic receptor (Homo sapiens) (P07550 whole entry, looked up): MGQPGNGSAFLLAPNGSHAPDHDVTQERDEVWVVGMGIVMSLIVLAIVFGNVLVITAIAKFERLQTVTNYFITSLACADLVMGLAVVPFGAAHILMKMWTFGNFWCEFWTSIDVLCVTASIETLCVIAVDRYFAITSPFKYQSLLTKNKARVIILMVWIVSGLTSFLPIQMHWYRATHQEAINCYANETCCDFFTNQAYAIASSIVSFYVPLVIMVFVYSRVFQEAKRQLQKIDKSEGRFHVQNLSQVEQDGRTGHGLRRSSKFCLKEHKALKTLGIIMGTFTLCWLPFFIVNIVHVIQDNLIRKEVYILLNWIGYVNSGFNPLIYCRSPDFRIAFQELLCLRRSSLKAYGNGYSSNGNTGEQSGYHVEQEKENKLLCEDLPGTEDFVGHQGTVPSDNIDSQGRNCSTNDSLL
Outline: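 Cells (CHO, stable ADRB2 overexpression) incubated 18-20hr at 37C; compounds added from DMSO; agonist mix (1nM isoproterenol, 100uM IBMX, 25uM Ro-20-1724) added; 0.5hr RT; d2-cAMP and anti-cAMP-cryptate added; 1hr RT; 665/615 nm read.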

[14] = target: D(2) dopamine receptor (Homo sapiens) (UniProt P14416); assay: Dopamine D2 receptor (DRD2) small molecule agonists, cell-based qHTS assay (AID 1963594); conditions: HEK293-DRD2 cAMP HTRF, agonist mode, 30 min; series mostly up to 92.4 µM; further: nearly all actives have a fitted effect of over 35% in size; further: potency means the concentration at half of the fitted maximal effect
Chain of D(2) dopamine receptor (Homo sapiens) (P14416 whole entry, looked up): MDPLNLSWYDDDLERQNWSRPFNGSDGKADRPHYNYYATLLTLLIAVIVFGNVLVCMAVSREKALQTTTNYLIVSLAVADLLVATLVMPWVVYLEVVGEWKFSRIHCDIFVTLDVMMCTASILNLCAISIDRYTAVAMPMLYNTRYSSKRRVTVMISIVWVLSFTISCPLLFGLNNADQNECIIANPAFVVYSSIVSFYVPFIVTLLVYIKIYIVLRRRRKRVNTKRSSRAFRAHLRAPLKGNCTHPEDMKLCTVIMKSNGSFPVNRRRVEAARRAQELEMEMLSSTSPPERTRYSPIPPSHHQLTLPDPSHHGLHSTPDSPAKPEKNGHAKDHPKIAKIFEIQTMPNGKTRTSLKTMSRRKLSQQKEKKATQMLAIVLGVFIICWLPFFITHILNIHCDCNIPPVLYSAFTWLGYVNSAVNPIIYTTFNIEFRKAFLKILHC
Outline: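 HEK293 cells stably expressing human DRD2, pre-treated with PDE inhibitor Ro20-1724 (0.1 mM final) and compound 10 min at room temperature, then stimulated with NKH477 (200nM […]) for 30 min. cAMP read by HTRF (665/620 nm).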

[15] = target: D(2) dopamine receptor (Homo sapiens) (UniProt P14416); assay: Dopamine D2 receptor (DRD2) small molecule antagonists, cell-based qHTS assay (AID 1963595; active means well fitted inhibition curve with a large enough effect in the signal ratio in the repeat runs, with a control signal flat; the % refers to the signal ratio); conditions: HEK293-DRD2 cAMP HTRF antagonist mode; series mostly up to 92.4 µM
Outline: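 HTRF cAMP read-out at 665 and 620 nm emission (340 nm excitation). Antagonist mode: compounds were tested against 12 nM quinpirole in DRD2-HEK293 cells, with 200 nM NKH477 raising cAMP and 0.1 mM Ro20-1724 blocking its breakdown.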

[16] = p53 small molecule agonists, cell-based qHTS assay (AID 1963582; active means well fitted activation curve with a large enough effect in the signal ratio in the repeat runs, not every such curve was filed as active; the % refers to the signal ratio); conditions: HCT-116 p53RE-bla reporter, beta-lactamase FRET ratio, 16 h; series mostly up to 66 µM
Outline: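 Compounds are pin-transferred in DMSO onto p53RE-bla cells and incubated 16 h at 37 C. The B/G FRET beta-lactamase substrate is then applied for 2 h at RT and fluorescence recorded.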

[17] = cAMP Responsive Elements (CRE) small molecule agonists, cell-based qHTS assay (AID 1963590); conditions: CRE-bla HEK293T, beta-lactamase FRET ratio, 3 h; series mostly up to 92.4 µM
Outline: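 Cell line: CRE-bla HEK 293T; medium DMEM/10% dialyzed FBS/0.1 mM NEAA/1 mM pyruvate/25 mM HEPES; 3 h compound exposure; beta-lactamase FRET readout after 2 h substrate loading at RT.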

[18] = target: Beta-2 adrenergic receptor (Homo sapiens) (UniProt P07550); assay: Adrenergic beta2 receptor (ADRB2) small molecule agonists, cell-based qHTS assay (AID 1963593); conditions: CHO-ADRB2 cells, cAMP HTRF, 30 min; series mostly up to 92.4 µM;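 further: CHO cells stably overexpressing human ADRB2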
Outline: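 CHO cells stably over-expressing ADRB2 were plated overnight at 37C, then dosed with compounds plus a stimulation mix containing 100uM IBMX and 25uM Ro-20-1724 for 0.5hr at room temperature. cAMP was measured by HTRF competition, 1hr.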

[19] = target: Gonadotropin-releasing hormone receptor (Homo sapiens) (UniProt P30968); assay: Human gonadotropin-releasing hormone receptor (GnRHR) small molecule agonists, calcium flux assay in GnRHR-HEK293 cells (AID 1920063); conditions: calcium flux fluorescence, agonist mode; series mostly up to 57.6 µM; further: nearly all actives have a fitted effect of over 35% in size
Chain of Gonadotropin-releasing hormone receptor (Homo sapiens) (P30968 whole entry, looked up): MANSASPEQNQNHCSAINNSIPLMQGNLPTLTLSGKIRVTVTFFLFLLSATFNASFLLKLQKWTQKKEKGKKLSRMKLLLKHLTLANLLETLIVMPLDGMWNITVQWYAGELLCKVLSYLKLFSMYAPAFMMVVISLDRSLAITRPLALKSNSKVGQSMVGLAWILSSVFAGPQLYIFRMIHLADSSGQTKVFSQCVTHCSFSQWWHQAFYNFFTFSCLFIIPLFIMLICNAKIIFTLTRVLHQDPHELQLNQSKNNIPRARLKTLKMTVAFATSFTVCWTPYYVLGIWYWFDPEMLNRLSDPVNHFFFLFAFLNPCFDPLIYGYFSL
Outline: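 Fluorescence kinetics (480 nm excitation, 540 nm emission; 3 min, 1 s steps) report calcium mobilisation in human GnRHR-HEK293 cells in agonist mode. Dye incubation: 1 h, 37 C.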

[20] = cAMP Responsive Elements (CRE) small molecule antagonists, cell-based qHTS assay (AID 1963591; active means well fitted inhibition curve with a large enough effect in the signal ratio in the repeat runs, not every such curve was filed as active; the % refers to the signal ratio); conditions: CRE-bla HEK293T, beta-lactamase FRET ratio; series mostly up to 92.4 µM
Outline: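 Inhibition of NKH477-driven (0.25 uM final) CRE-beta-lactamase signal in HEK293T cells, 3 h compound exposure at 37 °C, detected by FRET substrate fluorescence.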

Measured: Potency

C[CH2][Hg][S]c1ccccc1C(=O)O
27.3 µM (active) and inactive: [13]
active: [1] 1.22 µM and 5.96 µM | [6] 10.2 µM and 11.2 µM | [7] 18.2 µM and 9.98 µM | [8] 10.2 µM and 11.2 µM | [9] 18.8 µM | [10] 43.6 µM and 21.3 µM | [12] 54.9 µM and 19 µM | [14] 16.6 µM
inactive: [2] | [3] | [4] | [5] | [11] | [15]

C=CC(=O)NC(C)(C)CC(C)=O
inactive: [1] | [2] | [3] | [4] | [5] | [6] | [7] | [8] | [16] | [9] | [10] | [11] | [12] | [17] | [13] | [18] | [14] | [15]

Nc1ccccc1C(=O)O
inactive: [19] | [2] | [3] | [4] | [5] | [6] | [7] | [8] | [16] | [9] | [10] | [11] | [12] | [17] | [20] | [13] | [18] | [14] | [15]

Sc1ccccc1
inactive: [1] | [2] | [3] | [6] | [7] | [8] | [9] | [10] | [11] | [12] | [17] | [20] | [18] | [14] | [15]

CCOC(=S)S
inactive: [19] | [4] | [6] | [7] | [8] | [16] | [9] | [10] | [11] | [12] | [17] | [20] | [13] | [14] | [15]
active: [1] 27.3 µM and 18.3 µM

CN1C(=O)CN=C(c2ccccc2)c2cc(Cl)ccc21
inactive: [1] | [2] | [3] | [8] | [17] | [13] | [14]

CC(C)OC(=O)Nc1ccccc1
inactive: [1] | [19] | [3] | [5] | [6] | [7] | [8] | [16] | [9] | [10] | [12] | [17] | [20] | [13] | [14] | [15]

O=C(O)c1ccccc1O
inactive: [1] | [19] | [2] | [3] | [17] | [20] | [13] | [14] | [15]

ClCC(Br)CBr (stereo unspecified)
inactive: [1] | [19] | [4] | [5] | [6] | [7] | [8] | [16] | [9] | [10] | [11] | [12] | [17] | [20] | [13] | [14] | [15]

COc1ccc(CO)cc1
inactive: [1] | [19] | [3] | [4] | [5] | [6] | [7] | [8] | [16] | [9] | [11] | [12] | [17] | [20] | [13] | [18] | [14] | [15]

C[C@]12CC[C@H]3[C@@H](CC=C4C[C@@H](O)CC[C@@]43C)[C@@H]1CC[C@@H]2O
inactive: [1] | [19] | [3] | [4] | [5] | [6] | [7] | [8] | [16] | [17] | [20] | [13] | [15]

O=[N+]([O-])O
inactive: [1] | [19] | [2] | [3] | [7] | [8] | [9] | [10] | [11] | [12] | [17] | [20] | [18] | [15]

CCCCn1cc[n+](C)c1
inactive: [1] | [19] | [2] | [7] | [8] | [9] | [10] | [12] | [17] | [20] | [13] | [18] | [15]
inactive and 40.8 µM (active): [6]

N#Cc1ccc(O)cc1
inactive: [1] | [19] | [3] | [4] | [5] | [6] | [7] | [8] | [16] | [9] | [10] | [11] | [12] | [17] | [20] | [13] | [15]

O=NN1CCCCC1
inactive: [1] | [2] | [3] | [4] | [5] | [6] | [7] | [8] | [16] | [9] | [10] | [11] | [12] | [17] | [20] | [13] | [14] | [15]
